Compounds with a hit are over-represented: about 4% of the library has one in this group of screens.
Mtb FBA inh: inhibitors of M. tuberculosis fructose-bisphosphate aldolase; purified M. tuberculosis FBA, fluorescence read-out; P9WQA3; inhibition, % at 1 µM; AID 588726; actives 2.3% (n = 360,000); in the data active = inhibition above about 27%;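 also: 0% = vehicle and 100% = reference inhibitor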
Target sequence (P9WQA3 whole entry, looked up): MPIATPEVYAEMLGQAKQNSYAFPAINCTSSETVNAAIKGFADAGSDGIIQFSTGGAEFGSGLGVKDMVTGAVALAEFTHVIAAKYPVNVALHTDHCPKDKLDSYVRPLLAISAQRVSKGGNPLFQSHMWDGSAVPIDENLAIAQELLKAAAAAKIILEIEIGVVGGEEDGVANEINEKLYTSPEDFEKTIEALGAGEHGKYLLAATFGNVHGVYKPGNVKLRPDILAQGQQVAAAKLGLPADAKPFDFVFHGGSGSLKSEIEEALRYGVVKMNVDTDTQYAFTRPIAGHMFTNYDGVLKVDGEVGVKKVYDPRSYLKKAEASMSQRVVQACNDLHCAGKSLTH
Mtb bLac sens: beta-lactam sensitization of Mtb H37Rv; M. tuberculosis H37Rv growth with meropenem, percent inhibition; inhibition, % at 25 µM; actives 0.27% (n = 330,000); AID 434955; call rule not given here;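 also: growth measured after seven days incubation then overnight dye step; 0% = bacteria only wells and 100% = bacteria with antibiotic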
CCHFV vOTU inh: blocks the CCHF virus ovarian tumor domain protease | CCHFV vOTU protease, Pep-AMC fluorescence | inhibition, % at 11.5 µM | actives 0.55% (n = 370,000) | AID 651958; also: 0% = vehicle wells with enzyme and 100% = no enzyme wells
MazF activator: increases E. coli MazEF RNase cleavage of RNA | P0AE70 | FAM/BHQ RNA-DNA oligo cleavage fluorescence, 5 h | activation, % at 20 µM | actives 0.32% (n = 350,000); in the data active = activation above about 50%
Target sequence (P0AE70 whole entry, looked up): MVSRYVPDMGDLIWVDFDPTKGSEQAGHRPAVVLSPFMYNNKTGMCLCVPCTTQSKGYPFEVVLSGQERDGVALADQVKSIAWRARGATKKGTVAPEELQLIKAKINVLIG
GDH-TPI counter: GDH-TPI coupled enzyme inhibition counter-screen. GDH-TPI coupled enzyme counterscreen, NADH absorbance. inhibition, % at 4.8 µM. actives 1.2% (n = 360,000). AID 588335;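 also: 0% = DMSO wells and 100% = wells lacking the enzyme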
* marks the source's active call; other numbers are inactive results; . = no result given; + = active, no number. Rule as the data show it, unless noted: active = inhibition above about 30%; inactive = the rest.

SMILES | Mtb FBA inh | Mtb bLac sens | CCHFV vOTU inh | MazF activator | GDH-TPI counter
C[C@@H]1CN([C@@H](C)CO)C(=O)CCCn2nncc2CO[C@H]1CN(C)C(=O)Nc1cccc2ccccc12 | 29* | . | 1 | 7 | 0
Cc1ccc(/C=N\NC(=O)/C(=C\Nc2nccc(C)n2)NC(=O)c2ccccc2)cc1 | -4 | -3 | 12 | 9 | 95*
N=c1c(C(=O)NCCc2ccccc2)cc2c(=O)n3ccccc3nc2n1CC1CCCO1 (stereo not given) | + | 9 | -382 | 12 | 10
COC(=O)c1cc(-c2ccc(Cl)s2)c(=O)n2c1CCC2 | . | . | -46 | . | .
COc1ccc(CNC(=O)c2ccc(=O)oc2)cc1OC | 1 | -9 | 21 | 7 | 60*
Cn1c(=O)c2cc(NC(=O)NCCc3ccccc3)ccc2n1Cc1ccc(F)cc1 | 186* | . | -102 | . | -6
CCOC(=O)N1CCC(Nc2c(-c3ccc(C)c(C)c3)c(=O)c2=O)CC1 | -7 | 2 | 7 | 0 | 33*
Cc1ccc2cc(C#N)c(NCCNC(=S)NCCCN(C)C)nc2c1C | 15 | -2 | -6 | 14 | 3
CC(=O)c1ccc(NC(=O)NC2CCCCN(Cc3cccc(Cl)c3)C2=O)cc1 (stereo not given) | . | . | 29 | . | .
C=CCN(CC#CC1=CCCCC1)Cc1ccccc1 | . | . | 5 | . | .
CCOC(=O)C1Nc2ccc(C(F)(F)F)cc2C2c3ccccc3CC12 (stereo not given) | 2 | 0 | 13 | -8 | -8
COc1ccc(/C=C\C(=O)c2c(O)ccc3c(C)cc(=O)oc23)cc1OC | 5 | 99 | 7 | -1 | 52*
Cc1cccc(-c2cccc3c4c([nH]c23)[C@@H]2C[C@H]3[C@@H](CN2CC4)[C@H](C)ON3C)c1 | . | . | 2 | . | .
CN(C(=O)CN1C(=O)S/C(=C\c2ccccc2Cl)C1=O)C1CCS(=O)(=O)C1 (stereo not given) | -1 | 2 | 10 | 8 | 18
CCOC(=O)N1CCC(NC(=O)c2ccc3c(c2)N(CC)CCS3)CC1 | 73* | -4 | -78 | 1 | 2
CN(C)N=Nc1nc2c(c(=O)n(C)c(=O)n2C)n1C | 0 | -2 | 2 | 7 | 34*
Cc1ccc2c(c1)COc1c3ccc(C(=O)N[C@@H](CO)C(C)C)cc3nn1-2 | 33* | 53 | -17 | -1 | 21
Cc1ccc(-c2cc(C(=O)N3CCCC3)c3ccccc3n2)s1 | + | 0 | -305 | -5 | 18
O=C(NNC1=Nc2ccccc2SC1)c1ccc(F)cc1 | 3 | 95 | -11 | -2 | 4
Cc1cccc(-c2cccc3c4c([nH]c23)[C@@H]2C[C@H](N(C)C(=O)Nc3ccccc3)[C@H]([C@H](C)O)CN2CC4)c1 | . | . | 6 | . | .
Cc1ccc2cc3cc(C(=O)NCCN4CCOCC4)oc3nc2c1 | 91* | 3 | -74 | -17 | 48*
Cc1ccc(-n2c(SCC(=O)Nc3ccccc3-c3ccccc3)nnc2-c2ccccc2)cc1 | . | . | 5 | . | .
CCn1c(Cc2cccs2)nnc1SCC(=O)Nc1cccc2ccccc12 | . | . | -3 | . | .
CCOC(=O)Cc1nc(N2CCN(C(=O)C3CCCO3)CC2)c2c(C)c(C(=O)OCC)sc2n1 (stereo not given) | . | . | 7 | . | .
O=C(O)c1cccc(-c2nc3ccccc3[nH]2)c1 | 112* | -6 | -4 | -9 | 7
SMILES | Mtb FBA inh | Mtb bLac sens | CCHFV vOTU inh | MazF activator | GDH-TPI counter
Cc1ccc(CNC(=O)C2CCN(S(=O)(=O)c3c(C)noc3/C=C/c3ccco3)CC2)cc1 | -4 | -6 | -2 | -12 | 37*
COc1cccc(-c2nnc(Nc3nc4c(F)cccc4s3)o2)c1 | 134* | 96 | -12 | -3 | 59*
CC1=C[C@]2(C[N+](Cc3ccccc3)=C(N)N2)n2c(=O)n(-c3ccccc3)c(=O)n2C1 | . | . | -5 | . | .
CN(C)S(=O)(=O)c1ccc(-c2csc(N/N=C/c3ccco3)n2)cc1 | -3 | 1 | -13 | -29 | 33*
CCN1C(=O)N/C(=C/c2cc(C)n(Cc3ccccc3)c2C)C1=O | 2 | 28 | 5 | -6 | 32*
CCOc1cc(/C=N/Nc2nn3cnnc3c3ccccc23)ccc1O | -1 | -4 | 25 | -1 | 32*
Cc1ccc(NC(=O)N2Cc3ccccc3CC2C(=O)NC(C)(C)C)cc1 (stereo not given) | 0 | -6 | 5 | -8 | -11
Cc1cccc2c3nc4ccccc4nc3n(C)c12 | 6 | -1 | 7 | 165* | 17
C[C@@H]1COc2cc(N3CCCCC3)ccc2S(=O)(=O)N1 | . | . | 5 | . | .
COc1ccc(/C=C(/C(=O)c2ccc(Cl)cc2Cl)n2cncn2)cc1 | -4 | 5 | -1 | 5 | 32*
CCn1c(=O)n(CC(=O)N2CCCC2)c(=O)c2ccccc21 | . | . | -5 | . | .
O=C(CCCCn1cnc2c(=S)nc[nH]c21)Nc1ccc(C(=O)O)c(O)c1 | 9 | . | 16 | 10 | 7
COc1cc(/C=N/Nc2nc(=O)[nH]nc2C)ccc1O | -6 | 3 | 11 | -5 | 32*
CCCCc1nnc(NC(=O)c2ccc3[nH]c(=O)c(=O)[nH]c3c2)s1 | 18 | -3 | 5 | 2 | 46*
O=c1[nH]c(-c2ccccc2Cl)nc2c1sc(=S)n2-c1ccccc1 | -6 | . | -10 | 6 | 15
Cc1nc2ccccn2c1C(=O)N/N=C/c1ccc2c(c1)OCO2 | -1 | -3 | 12 | 1 | 42*
COc1c(O)ccc(/C=N\NC(=O)c2ccc3c(c2)OCO3)c1[N+](=O)[O-] | -2 | -5 | 12 | 7 | 33*
COc1ccc(C(=O)OCCCN(C)C2CN(Cc3cn(Cc4ccccc4C(F)(F)F)nn3)S(=O)(=O)C2)cc1OC (stereo not given) | . | . | 3 | . | .
Fc1cccc(Cn2ccc3ccc(-c4ccc5ccn(Cc6cccc(F)c6)c5c4)cc32)c1 | . | . | -2 | . | .
CC(=O)Nc1cc(N=Cc2ccc(O)cc2O)c(Cl)cc1Cl | -2 | -5 | . | 130* | 8
O=C(Nc1ccc(F)cc1)OCc1cn(Cc2ccccc2C(F)(F)F)nn1 | . | . | 9 | . | .
O=C1OC(=O)c2cc([N+](=O)[O-])ccc21 | 3 | 4 | 10 | 5 | 5
CN(C)c1ccc(/C=C(/NC(=O)c2ccccc2)C(=O)N2CCCC2)cc1 | -1 | -2 | 22 | 59* | 17
COCCN(CCOC)Cc1c(O)ccc2c3c(c(=O)oc12)CCC3 | + | 1 | -283 | 4 | 15
N#CC1=C(N)SC2(CCCCC2)SC1c1ccccc1 (stereo not given) | 1 | -1 | . | 7 | 4
SMILES | Mtb FBA inh | Mtb bLac sens | CCHFV vOTU inh | MazF activator | GDH-TPI counter
CN(C)c1ccc(N=Cc2nc(-c3ccccc3)oc2OC(=O)c2ccccc2)cc1 | 1 | -4 | -4 | 354* | 7
CC(=O)N1c2ccc(Cl)cc2C2OCCC2C1c1ccco1 (stereo not given) | 0 | -1 | -6 | 4 | 13
c1ccc(NN=C2c3ccccc3-c3ccccc32)cc1 | -4 | . | -7 | 5 | 9
Cc1nc(C/C(=N\Nc2ccccc2)c2ccc(O)cc2O)cs1 | -4 | 23 | -1 | 21 | 9
CC1CCN(N=Nc2nc3c([nH]2)c(=O)n(C)c(=O)n3C)CC1 | -2 | . | 28 | 13 | 31*
Cc1c(CCC(=O)NC2CC2)c(=O)oc2cc(O)ccc12 | + | 1 | -289 | 3 | 15
